Data: the supplement of paper PMC10849652
The full data set covers some 7,900 targets. This sample favours those with a hit. About 0.6% of all pairs of compound and target were hits.

Assays:
Experiment in all cases: log2 fold change, soluble protein after heating vs DMSO (PISA); higher = thermal stabilisation; K562 cells, 10 uM, 30 min; active = over 0.2 and 3.5 SD of the protein, either way, in both replicates (recomputed)
[1] = compound: CC1=C(C=C(C=C1)NC(=O)C2=CC(=CC=C2)C(C)(C)C#N)NC3=CC4=C(C=C3)N=CN(C4=O)C
In short: (§1)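 K562 cells at 2×10^6 cells/mL were given 10 μM compound for 30 min. Aliquots then went through 3 min of heating across 48°C-58°C, were pooled, and were extracted in PBS with 0.5% NP-40 at 4°C, and the supernatant after 21,000xg for 90 min was quantified by TMTpro 16plex LC-MS/MS with channel sums equalised. Thermal stability relative to control samples, from duplicates, is given as log2 fold change.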

[2] = compound: CC1=C(C=C(C=C1)NC(=O)C2=CC(=CC=C2)N(C)C)NC(=O)C3=CC=C(C=C3)O
In short: as §1

[3] = compound: CC1=CC=C(C=C1)SC2=C3C=C(SC3=CN=C2)C(=O)N
In short: as §1

[4] = compound: CC1=NC(=CC=C1)C2=C(N=C(N2)C(C)(C)C)C3=CC4=NC=CN=C4C=C3
In short: as §1

[5] = compound: CCCCN(Cc1ccc(C(=O)NO)cc1)C(=O)Nc1ccccc1 [Nexturastat A]
In short: as §1

[6] = compound: CCCS(=O)(=O)Nc1ccc(F)c(C(=O)c2c[nH]c3ncc(-c4ccc(Cl)cc4)cc23)c1F [vemurafenib]
In short: as §1

[7] = compound: CCCS(=O)(=O)Nc1ccc(F)c(C(=O)c2c[nH]c3ncc(Cl)cc23)c1F
In short: as §1

[8] = compound: CCCc1cc(C)[nH]c(=O)c1CNC(=O)c1cc(-c2ccnc(N3CCN(C)CC3)c2)cc2c1cnn2C(C)C
In short: as §1

[9] = compound: CCN(CC)Cc1ccc2cc(COC(=O)Nc3ccc(C(=O)NO)cc3)ccc2c1 [givinostat]
In short: as §1

[10] = compound: CCN(CCCOc1ccc2c(Nc3cc(CC(=O)Nc4cccc(F)c4)[nH]n3)ncnc2c1)CCOP(=O)(O)O [barasertib]
In short: as §1

Measured: log2 fold change

ADPRH (UniProt P54922)
inactive: [1] 0.014 | [2] -0.008 | [3] -0.002 | [4] -0.134 | [5] 0.015 | [6] 0.071 | [7] -0.037 | [8] -0.005 | [9] 0.025 | [10] -0.036

BRAP (UniProt Q7Z569)
inactive: [1] 0.057 | [2] 0.075 | [3] 0.023 | [4] 0.029 | [5] -0.031 | [6] 0.037 | [7] 0.151 | [8] 0.08 | [9] -0.081 | [10] 0.08

BAIAP2 (UniProt Q9UQB8)
inactive: [1] -0.019 | [2] 0.01 | [3] 0.007 | [4] -0.012 | [5] 0.041 | [6] 0.021 | [7] 0.068 | [8] 0.048 | [9] 0.029 | [10] 0.048

ARFIP1 (UniProt P53367)
inactive: [1] -0.031 | [2] 0.042 | [3] 0.022 | [4] -0.006 | [5] -0.081 | [6] -0.026 | [7] 0.084 | [8] 0.045 | [9] 0.058 | [10] 0.046

ANKZF1 (UniProt Q9H8Y5)
inactive: [1] 0.011 | [2] 0 | [3] -0.055 | [4] -0.059 | [5] 0.399 | [6] -0.011 | [7] -0.042 | [8] 0.132 | [9] 0.195 | [10] 0.04

ANAPC2 (UniProt Q9UJX6)
inactive: [1] 0.031 | [2] -0.015 | [3] -0.001 | [4] 0.069 | [5] -0.045 | [6] 0.027 | [7] 0.047 | [8] -0.049 | [9] 0.042 | [10] 0.022

ATF7 isoform 6 (UniProt P17544)
Chain of UniProt P17544 (P17544 whole entry, looked up): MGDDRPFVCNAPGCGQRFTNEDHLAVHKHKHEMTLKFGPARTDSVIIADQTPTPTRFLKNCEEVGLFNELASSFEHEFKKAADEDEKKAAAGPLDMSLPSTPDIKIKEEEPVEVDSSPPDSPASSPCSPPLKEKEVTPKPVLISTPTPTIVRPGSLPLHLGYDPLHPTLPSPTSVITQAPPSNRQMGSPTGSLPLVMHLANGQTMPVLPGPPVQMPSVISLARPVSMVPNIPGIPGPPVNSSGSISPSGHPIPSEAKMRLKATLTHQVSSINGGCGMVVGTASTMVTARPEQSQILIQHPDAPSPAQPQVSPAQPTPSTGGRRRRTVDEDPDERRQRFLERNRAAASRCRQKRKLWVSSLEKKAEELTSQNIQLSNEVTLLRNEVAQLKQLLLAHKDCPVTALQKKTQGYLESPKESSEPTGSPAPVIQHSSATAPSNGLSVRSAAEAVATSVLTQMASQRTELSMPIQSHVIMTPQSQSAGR
inactive: [1] 0.465 | [2] -0.163 | [3] -0.155 | [4] -0.085 | [5] -0.042 | [6] 0.045 | [7] 0.239 | [8] -0.032 | [9] -0.131 | [10] -0.033

ATP1A1 (UniProt P05023)
inactive: [1] 0.002 | [2] 0.01 | [3] 0.015 | [4] 0.025 | [5] -0.019 | [6] 0.017 | [7] 0.005 | [8] 0.068 | [9] -0.001 | [10] -0.02

AUP1 (UniProt Q9Y679)
Chain of UniProt Q9Y679 (Q9Y679 whole entry, looked up): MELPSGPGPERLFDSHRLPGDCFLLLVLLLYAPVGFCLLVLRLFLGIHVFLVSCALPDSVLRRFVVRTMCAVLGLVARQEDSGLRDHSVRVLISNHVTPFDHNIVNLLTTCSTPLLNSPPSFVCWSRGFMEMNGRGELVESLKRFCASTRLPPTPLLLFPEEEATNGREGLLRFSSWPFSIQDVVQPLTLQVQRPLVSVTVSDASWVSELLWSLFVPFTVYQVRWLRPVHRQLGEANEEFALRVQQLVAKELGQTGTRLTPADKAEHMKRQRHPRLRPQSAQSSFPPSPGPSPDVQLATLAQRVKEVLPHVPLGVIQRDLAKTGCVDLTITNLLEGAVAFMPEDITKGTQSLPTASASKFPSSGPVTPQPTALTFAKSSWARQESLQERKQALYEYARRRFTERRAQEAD
inactive: [1] 0.054 | [2] 0.021 | [3] 0.009 | [4] -0.005 | [5] -0.048 | [6] 0.121 | [7] 0.058 | [8] -0.056 | [9] 0.028 | [10] 0.06

ATP6V0A1 isoform 3 (UniProt Q93050)
inactive: [1] 0.038 | [2] -0.034 | [3] -0.006 | [4] -0.051 | [5] 0.198 | [6] 0.017 | [7] 0 | [8] 0.032 | [9] 0.031 | [10] 0.006

ADD1 isoform 3 (UniProt P35611)
Chain of UniProt P35611 (P35611 whole entry, looked up): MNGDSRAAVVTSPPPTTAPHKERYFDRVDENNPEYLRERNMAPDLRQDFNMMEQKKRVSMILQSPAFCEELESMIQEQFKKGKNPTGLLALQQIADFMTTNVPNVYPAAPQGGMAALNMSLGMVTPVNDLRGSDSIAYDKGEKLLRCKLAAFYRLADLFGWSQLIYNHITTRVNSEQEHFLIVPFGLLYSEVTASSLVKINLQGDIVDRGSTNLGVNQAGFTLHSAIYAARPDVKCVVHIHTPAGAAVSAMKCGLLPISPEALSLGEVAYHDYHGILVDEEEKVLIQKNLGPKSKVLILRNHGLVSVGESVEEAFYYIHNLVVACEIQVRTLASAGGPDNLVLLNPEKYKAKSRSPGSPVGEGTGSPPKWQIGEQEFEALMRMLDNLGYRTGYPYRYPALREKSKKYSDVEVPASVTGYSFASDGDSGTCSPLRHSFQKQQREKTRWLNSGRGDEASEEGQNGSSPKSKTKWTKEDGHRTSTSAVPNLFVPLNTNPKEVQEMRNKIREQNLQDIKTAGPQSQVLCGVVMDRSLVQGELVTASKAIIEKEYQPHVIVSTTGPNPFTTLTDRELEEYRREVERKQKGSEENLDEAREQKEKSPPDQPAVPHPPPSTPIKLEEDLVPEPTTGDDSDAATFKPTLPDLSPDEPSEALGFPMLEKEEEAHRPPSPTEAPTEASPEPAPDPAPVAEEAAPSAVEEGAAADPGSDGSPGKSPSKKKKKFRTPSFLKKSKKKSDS
inactive: [1] -0.015 | [2] -0.031 | [3] -0.026 | [4] 0.015 | [5] 0.025 | [6] -0.059 | [7] 0.013 | [8] -0.025 | [9] -0.015 | [10] -0.022

ADRM1 (UniProt Q16186)
inactive: [1] 0.067 | [2] 0.009 | [3] -0.013 | [4] 0.024 | [5] 0.104 | [6] -0.022 | [7] -0.028 | [8] 0.01 | [9] 0.034 | [10] -0.021

ACBD6 (UniProt Q9BR61)
inactive: [1] 0.039 | [2] -0.04 | [3] 0.139 | [4] 0.067 | [5] 0.28 | [6] 0.029 | [7] 0.022 | [8] 0.127 | [9] -0.011 | [10] 0.018

ATP6V1C1 (UniProt P21283)
Chain of UniProt P21283 (P21283 whole entry, looked up): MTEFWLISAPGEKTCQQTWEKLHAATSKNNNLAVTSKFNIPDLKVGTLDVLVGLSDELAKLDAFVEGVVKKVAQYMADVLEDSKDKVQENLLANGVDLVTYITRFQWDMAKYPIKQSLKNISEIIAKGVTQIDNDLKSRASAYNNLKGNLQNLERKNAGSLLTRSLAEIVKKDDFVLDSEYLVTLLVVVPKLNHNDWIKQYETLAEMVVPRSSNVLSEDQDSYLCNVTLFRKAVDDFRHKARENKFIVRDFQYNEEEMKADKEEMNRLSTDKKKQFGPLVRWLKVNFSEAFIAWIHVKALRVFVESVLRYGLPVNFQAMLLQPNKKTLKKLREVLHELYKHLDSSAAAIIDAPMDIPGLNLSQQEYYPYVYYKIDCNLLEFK
inactive: [1] 0.004 | [2] -0.037 | [3] -0.024 | [4] -0.033 | [5] 0.131 | [6] -0.018 | [7] 0.057 | [8] 0.026 | [9] 0.031 | [10] 0.062

ARHGAP1 (UniProt Q07960)
inactive: [1] -0.024 | [2] -0.022 | [3] -0.009 | [4] 0.012 | [5] 0.03 | [6] 0.002 | [7] 0.052 | [8] -0.018 | [9] -0.014 | [10] 0.006

ATP5ME (UniProt P56385)
inactive: [1] 0.036 | [2] -0.037 | [3] 0.031 | [4] 0.011 | [5] -0.035 | [6] -0.003 | [7] -0.041 | [8] -0.041 | [9] 0.027 | [10] 0.007

ATL2 (UniProt Q8NHH9)
inactive: [1] 0.022 | [2] -0.107 | [3] -0.013 | [4] 0.029 | [5] 0.037 | [6] -0.004 | [7] 0.005 | [8] -0.104 | [9] 0.023 | [10] 0.019

BZW1 isoform 3 (UniProt Q7L1Q6)
inactive: [1] 0.064 | [2] -0.014 | [3] 0.036 | [4] 0.038 | [5] 0.016 | [6] 0.107 | [7] 0.126 | [8] 0.105 | [9] 0.084 | [10] 0.06

ATP6AP1 (UniProt Q15904)
inactive: [1] 0.009 | [2] -0.025 | [3] 0.004 | [4] -0.027 | [5] 0.114 | [6] -0.003 | [7] -0.018 | [8] -0.009 | [9] 0.038 | [10] 0.016

ALG5 (UniProt Q9Y673)
inactive: [1] 0.039 | [2] 0.019 | [3] -0.001 | [4] 0.049 | [5] -0.055 | [6] 0.035 | [7] 0.059 | [8] 0.025 | [9] 0.01 | [10] 0.02

ACP2 (UniProt P11117)
Chain of UniProt P11117 (P11117 whole entry, looked up): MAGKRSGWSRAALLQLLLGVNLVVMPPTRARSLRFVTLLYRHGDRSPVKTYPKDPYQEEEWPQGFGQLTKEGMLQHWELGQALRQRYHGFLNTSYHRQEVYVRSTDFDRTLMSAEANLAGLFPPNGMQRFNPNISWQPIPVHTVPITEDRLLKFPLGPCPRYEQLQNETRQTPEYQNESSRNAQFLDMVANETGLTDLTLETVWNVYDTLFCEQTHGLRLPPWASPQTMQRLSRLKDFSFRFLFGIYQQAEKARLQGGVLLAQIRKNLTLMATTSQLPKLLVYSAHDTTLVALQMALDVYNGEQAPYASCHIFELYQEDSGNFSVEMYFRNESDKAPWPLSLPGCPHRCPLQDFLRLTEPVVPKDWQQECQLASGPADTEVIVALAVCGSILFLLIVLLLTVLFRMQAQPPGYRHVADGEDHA
inactive: [1] -0.014 | [2] -0.013 | [3] 0.029 | [4] -0.027 | [5] -0.08 | [6] 0.017 | [7] -0.023 | [8] -0.038 | [9] 0 | [10] 0.016

AGPS (UniProt O00116)
inactive: [1] 0.126 | [2] 0.012 | [3] 0.013 | [4] -0.001 | [5] -0.084 | [6] 0.02 | [7] 0.041 | [8] -0.043 | [9] -0.033 | [10] 0.06

ATP23 (UniProt Q9Y6H3)
inactive: [1] 0.027 | [2] -0.013 | [3] 0.122 | [4] 0.058 | [5] -0.172 | [6] 0.021 | [7] -0.039 | [8] -0.031 | [9] -0.012 | [10] -0.049

ATR (UniProt Q13535)
Chain of UniProt Q13535 (Q13535 whole entry, looked up): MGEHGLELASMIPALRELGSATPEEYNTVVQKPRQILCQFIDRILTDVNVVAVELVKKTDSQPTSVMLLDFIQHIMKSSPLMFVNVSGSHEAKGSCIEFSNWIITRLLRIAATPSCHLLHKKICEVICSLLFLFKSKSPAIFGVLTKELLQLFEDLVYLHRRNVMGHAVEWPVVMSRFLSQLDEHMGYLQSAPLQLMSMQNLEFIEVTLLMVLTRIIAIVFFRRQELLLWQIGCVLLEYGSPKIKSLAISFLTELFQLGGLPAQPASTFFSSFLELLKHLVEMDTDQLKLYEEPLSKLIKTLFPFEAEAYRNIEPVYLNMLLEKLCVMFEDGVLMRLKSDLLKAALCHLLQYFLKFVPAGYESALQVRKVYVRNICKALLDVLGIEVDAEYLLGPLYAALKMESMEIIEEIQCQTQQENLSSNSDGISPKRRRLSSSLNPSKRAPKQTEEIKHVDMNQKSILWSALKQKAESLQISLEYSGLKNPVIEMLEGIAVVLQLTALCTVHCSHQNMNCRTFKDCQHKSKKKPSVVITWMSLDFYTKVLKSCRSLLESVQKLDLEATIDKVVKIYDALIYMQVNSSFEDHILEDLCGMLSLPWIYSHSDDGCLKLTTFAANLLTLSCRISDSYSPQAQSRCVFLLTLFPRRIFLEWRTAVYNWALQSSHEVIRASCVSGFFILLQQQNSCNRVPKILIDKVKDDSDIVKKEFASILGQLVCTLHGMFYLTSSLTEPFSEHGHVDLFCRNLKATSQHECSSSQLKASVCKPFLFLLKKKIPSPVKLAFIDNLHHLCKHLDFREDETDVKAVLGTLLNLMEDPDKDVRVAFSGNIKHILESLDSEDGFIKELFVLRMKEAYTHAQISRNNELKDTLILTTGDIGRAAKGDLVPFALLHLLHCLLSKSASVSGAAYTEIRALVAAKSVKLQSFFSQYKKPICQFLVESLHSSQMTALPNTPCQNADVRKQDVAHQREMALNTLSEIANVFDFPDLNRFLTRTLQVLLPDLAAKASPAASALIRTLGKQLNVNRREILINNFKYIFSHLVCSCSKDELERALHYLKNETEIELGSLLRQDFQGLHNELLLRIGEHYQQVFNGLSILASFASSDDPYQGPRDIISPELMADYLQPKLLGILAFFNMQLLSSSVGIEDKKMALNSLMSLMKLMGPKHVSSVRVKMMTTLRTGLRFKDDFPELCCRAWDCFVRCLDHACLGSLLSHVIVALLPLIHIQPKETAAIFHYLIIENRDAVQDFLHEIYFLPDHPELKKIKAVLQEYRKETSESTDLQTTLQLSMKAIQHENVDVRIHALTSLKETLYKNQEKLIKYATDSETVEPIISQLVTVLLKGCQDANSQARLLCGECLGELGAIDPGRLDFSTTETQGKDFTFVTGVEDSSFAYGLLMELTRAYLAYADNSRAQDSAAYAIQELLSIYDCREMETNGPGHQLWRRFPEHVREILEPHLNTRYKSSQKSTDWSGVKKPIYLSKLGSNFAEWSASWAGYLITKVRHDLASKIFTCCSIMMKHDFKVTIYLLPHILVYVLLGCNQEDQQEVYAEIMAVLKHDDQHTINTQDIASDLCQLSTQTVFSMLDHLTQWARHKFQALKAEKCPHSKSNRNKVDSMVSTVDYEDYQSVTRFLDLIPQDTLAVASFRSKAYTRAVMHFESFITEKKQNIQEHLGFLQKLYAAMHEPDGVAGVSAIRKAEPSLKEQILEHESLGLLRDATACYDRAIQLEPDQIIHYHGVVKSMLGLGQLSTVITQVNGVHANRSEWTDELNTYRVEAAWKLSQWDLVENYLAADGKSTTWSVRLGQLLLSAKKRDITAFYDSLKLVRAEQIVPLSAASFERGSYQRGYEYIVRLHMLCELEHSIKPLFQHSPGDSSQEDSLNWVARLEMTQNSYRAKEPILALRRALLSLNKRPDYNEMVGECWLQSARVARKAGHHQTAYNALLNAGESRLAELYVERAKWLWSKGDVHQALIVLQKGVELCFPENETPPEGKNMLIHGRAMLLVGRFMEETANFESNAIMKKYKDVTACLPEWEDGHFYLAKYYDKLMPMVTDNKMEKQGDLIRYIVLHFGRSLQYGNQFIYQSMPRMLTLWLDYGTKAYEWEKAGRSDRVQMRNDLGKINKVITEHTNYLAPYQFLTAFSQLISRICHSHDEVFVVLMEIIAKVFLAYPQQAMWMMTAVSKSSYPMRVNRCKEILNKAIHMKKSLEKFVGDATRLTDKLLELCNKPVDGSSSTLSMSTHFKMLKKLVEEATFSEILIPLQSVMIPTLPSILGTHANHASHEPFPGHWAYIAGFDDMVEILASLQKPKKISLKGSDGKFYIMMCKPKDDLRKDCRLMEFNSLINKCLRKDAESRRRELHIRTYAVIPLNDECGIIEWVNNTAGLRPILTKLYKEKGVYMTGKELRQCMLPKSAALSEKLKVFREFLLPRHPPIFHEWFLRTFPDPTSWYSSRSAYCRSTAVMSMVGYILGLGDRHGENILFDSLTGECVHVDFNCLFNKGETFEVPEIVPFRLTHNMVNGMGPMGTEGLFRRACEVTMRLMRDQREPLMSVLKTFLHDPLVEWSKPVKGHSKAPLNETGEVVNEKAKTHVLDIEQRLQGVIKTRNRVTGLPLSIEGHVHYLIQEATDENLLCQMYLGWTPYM
inactive: [1] -0.012 | [2] -0.022 | [3] 0.013 | [4] -0.126 | [5] 0.005 | [6] 0.035 | [7] -0.001 | [8] 0.015 | [9] 0.039 | [10] 0.037

AFDN isoform 5 (UniProt P55196)
inactive: [1] -0.031 | [2] -0.049 | [3] 0 | [4] 0.087 | [5] -0.033 | [6] 0.021 | [7] 0.023 | [8] 0.007 | [9] 0.062 | [10] 0.015

ARFGAP1 (UniProt Q8N6T3)
inactive: [1] -0.053 | [2] -0.168 | [3] 0.107 | [4] 0.034 | [5] 0.038 | [6] 0.085 | [7] 0.124 | [8] 0.016 | [9] 0.029 | [10] 0.1

ARPP19 (UniProt P56211)
inactive: [1] -0.012 | [2] 0.199 | [3] 0.057 | [4] 0.125 | [5] -0.04 | [6] 0.041 | [7] 0.043 | [8] -0.106 | [9] -0.003 | [10] -0.012

ARMC8 (UniProt Q8IUR7)
inactive: [1] 0.017 | [2] 0.039 | [3] -0.049 | [4] 0.006 | [5] -0.002 | [6] -0.017 | [7] 0.027 | [8] 0.065 | [9] 0 | [10] -0.025

ADD3 (UniProt Q9UEY8)
inactive: [1] 0.024 | [2] 0.016 | [3] -0.015 | [4] -0.003 | [5] 0.021 | [6] -0.021 | [7] 0.006 | [8] -0.013 | [9] -0.043 | [10] -0.01

BCCIP isoform 2 (UniProt Q9P287)
inactive: [1] 0.042 | [2] -0.055 | [3] -0.015 | [4] 0.022 | [5] -0.065 | [6] 0.008 | [7] -0.003 | [8] -0.099 | [9] -0.066 | [10] 0.026
